Where “and” joins values, the source holds several entries; their conditions need not be identical. Equal values may be shown once. About 2,000 (36%) of roughly 5,500 compounds were called active. About 18% were inconclusive and are not listed. Rule as the data show it: active = normalized growth mostly below about 0.91 (no sharp cut-off); inconclusive = no clear call, values can overlap the other calls; inactive = mostly above about 0.92. This is one part of the list. More than one record can exist for a structure, and the calls need not agree.
Assay: chemical genetic growth profiling, strain panel (AID 1159580);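 also: tested at 20 µM; growth read once vehicle control cultures reached saturation at 30 °C; 1 = growth at the plate median or of vehicle wells; lower values mean less growth of the strain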
Details: S. cerevisiae deletion strains, growth OD

Measured: normalized growth

CC(N)(Cc1ccc(O)c(O)c1)C(=O)O (stereo unspecified)
inactive: locus YAL013W, strain DEP1, stronger effect = lower value 0.956 | locus YAL040C, strain CLN3, stronger effect = lower value 0.961 and 1 | locus YDR363W, strain ESC2, stronger effect = lower value 1.02 and 1.01 | locus YER002W, strain NOP16, stronger effect = lower value 1.01 | locus YGR078C, strain PAC10, stronger effect = lower value 1.01 and 0.992 | locus YGR229C, strain SMI1, stronger effect = lower value 0.862 | locus YJR075W, strain HOC1, stronger effect = lower value 0.984 and 0.975 | locus YMR263W, strain SAP30, stronger effect = lower value 1.01 | locus YNL153C, strain GIM3, stronger effect = lower value 0.971 | locus YNL175C, strain NOP13, stronger effect = lower value 1.01 and 1 | locus YNL197C, strain WHI3, stronger effect = lower value 1.01 | locus YNL224C, strain SQS1, stronger effect = lower value 1.01 | locus YNL322C, strain KRE1, stronger effect = lower value 1.02 and 1.01 | locus YOR083W, strain WHI5 (second series), stronger effect = lower value 1.01 and 0.993 | locus YPL055C, strain LGE1, stronger effect = lower value 0.943
0.914 (active) and 0.963 (inactive): locus YCL061C, strain MRC1 (second series), stronger effect = lower value

Source: PubChem BioAssay AID1159580 (chemical genetic matrix, 2015)
